# Compounds with a hit are over-represented: about 4% of the library has one in this group of screens.
# GDH-TPI counter-1: counter-screen for M. tuberculosis FBA inhibitors: GDH-TPI coupled enzymes. GDH-TPI coupled enzyme counterscreen, NADH absorbance. inhibition, % at 4.8 µM. 360,000 tested, 1.2% active. AID 588335; in the data active means inhibition above about 30%;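 further: 0% = DMSO wells and 100% = wells lacking the enzyme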
# RecA splice inh: inhibitors of M. tuberculosis RecA intein splicing. cell-free RecA intein splicing, fluorescence. inhibition, % (concentration not given with the values). 290,000 tested, 0.75% active. AID 2221; in the data active means inhibition above about 30%; inconclusive means no clear call, values can overlap the other calls;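 further: 0% = vehicle wells and 100% = reference inhibitor control wells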
# Mtb FBA inh: inhibitors of M. tuberculosis fructose-bisphosphate aldolase; purified M. tuberculosis FBA, fluorescence read-out; inhibition, % at 1 µM; AID 588726; P9WQA3; 360,000 tested, 2.3% active;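 further: 0% = vehicle and 100% = reference inhibitor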
# Mtb betalactam: beta-lactam sensitization of Mtb H37Rv. M. tuberculosis H37Rv growth with meropenem, percent inhibition. inhibition, % at 25 µM. 330,000 tested, 0.27% active. AID 434955; call rule not given here;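 further: growth measured after seven days incubation then overnight dye step; 0% = bacteria only wells and 100% = bacteria with antibiotic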
# Mtb UGM inh: inhibitors of M. tuberculosis UDP-galactopyranose mutase | P9WIQ1 | purified UGM, fluorescence polarization probe displacement | inhibition, % at 10 µM | 320,000 tested, 0.06% active | AID 504406; in the data active means inhibition above about 10%, passing the limit was not always enough; inconclusive means no clear call, values can overlap the other calls
# Target sequence (P9WIQ1 whole entry, looked up): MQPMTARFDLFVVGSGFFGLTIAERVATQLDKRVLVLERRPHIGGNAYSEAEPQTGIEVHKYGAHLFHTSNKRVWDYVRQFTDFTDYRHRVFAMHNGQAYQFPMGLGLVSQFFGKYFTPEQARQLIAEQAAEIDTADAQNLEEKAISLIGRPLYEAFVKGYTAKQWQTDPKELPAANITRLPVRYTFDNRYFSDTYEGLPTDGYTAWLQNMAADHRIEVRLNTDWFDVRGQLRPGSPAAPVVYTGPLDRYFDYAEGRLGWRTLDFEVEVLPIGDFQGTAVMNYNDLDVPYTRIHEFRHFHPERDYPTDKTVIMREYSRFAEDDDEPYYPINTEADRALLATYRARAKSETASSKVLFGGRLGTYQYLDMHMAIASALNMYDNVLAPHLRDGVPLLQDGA
# Rv3671c protease: inhibitors of M. tuberculosis serine protease Rv3671c | inhibition, % at 5.96 µM | 320,000 tested, 0.048% active | AID 2606; in the data active means inhibition above about 38%;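 further: extracellular domain of Rv3671c used as enzyme; 0% = enzyme with DMSO and 100% = no enzyme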
# Mtb FBA inh conf: Mtb FBA inhibition, confirmed; shares compounds with Mtb FBA inh; 5,600 tested, 78% active; inhibition, % at 1 µM; AID 651616; purified M. tuberculosis FBA, fluorescence read-out;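 further: 0% = vehicle wells and 100% = reference inhibitor wells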
# GDH-TPI counter-2: GDH-TPI inhibition counter-screen for FBA inhibitors | GDH-TPI coupled enzyme counterscreen, fluorescence | 5,600 tested, 81% active | shares compounds with Mtb FBA inh | inhibition, % at 1 µM; in the data active means inhibition above about 10%
# Numbers without * were called inactive; i = inactive; ? = inconclusive; . = no result given; + = active, no number. Unless noted, no stated cut-off is given here; in the data, active means inhibition above about 27%; inactive means the rest.
SMILES,GDH-TPI counter-1,RecA splice inh,Mtb FBA inh,Mtb betalactam,Mtb UGM inh,Rv3671c protease,Mtb FBA inh conf,GDH-TPI counter-2
O=C(NCC(=O)N1CCN(S(=O)(=O)c2c(F)cccc2F)CC1)c1ccccc1F,6,.,2,.,.,.,.,.
O=C(NCc1cccnc1)c1ccc(-c2cc(Cl)ccc2Cl)o1,-2,4,-5,1,-1,-18,.,.
CCCCn1c(=O)nc2n(-c3ccccc3)c3ccccc3cc-2c1=O,10,-43,46*,-16,3,-5,123*,98*
COc1ccc(NC(=O)c2ccc(-c3ccc(OC)cc3)s2)cc1,11,0,1,96,-1,-2,.,.
COc1ccc(C(C(=O)NC(C)(C)C)N(C(=O)Cn2nnc3ccccc32)c2cccc(C(C)=O)c2)cc1O (configuration not stated),-1,-1,0,-7,0,-7,.,.
COCCNC(=O)c1cc2c(c(-c3cccc(C#Cc4ccc(OC)c(OC)c4)c3)n1)[C@H](CCO)N(S(=O)C(C)(C)C)C2 (some centres not stated),.,.,-3,.,.,.,.,.
Cc1cc(NC(=O)COC(=O)C2CSC3(C)CCC(=O)N23)ccc1Br (configuration not stated),-3,.,-1,-12,-3,-1,.,.
COc1ccc(NCc2cccnc2)cc1,11,1,0,-2,0,-5,.,.
Cc1c(OCC(=O)N[C@H](C(=O)O)c2ccccc2)ccc2c3c(c(=O)oc12)CCCC3,11,-1,31*,-1,3,-4,6,-4
COc1ccccc1N1CCN(S(=O)(=O)c2cc(Br)cnc2N)CC1,8,-1,3,-2,0,0,.,.
CC(=O)c1c(C)[nH]c(C(=O)COc2ccc3ccc(=O)oc3c2)c1C,19,0,50*,-14,-1,-2,92*,51*
COc1cccc2c1C(=O)c1c(O)c3c(c(O)c1C2=O)C[C@@](O)(C(=O)CO)C[C@@H]3OC1CC(N)C(O)C(C)O1 (some centres not stated),3,.,-2,.,.,.,.,.
COc1cccc2ccc(CC(O)(c3ccccc3)c3ccccc3)nc12,0,.,2,.,.,.,.,.
Cc1ccc(NC(=O)c2ccccc2F)nc1,3,0,33*,-3,2,-1,96*,78*
CCc1c(C)c2ccc(OCC(=O)N(C)C)c(C)c2oc1=O,3,.,76*,-11,0,6,+,+
CNc1nc(-c2cccs2)cc(C(F)(F)F)c1C#N,-2,.,58*,2,0,-4,78*,54*
Cc1nc2ccccc2n1CCC(=O)O,3,-1,-2,-13,0,1,.,.
CCN(CC)c1ccc(C(=O)NNC(=O)Cn2c(=O)cnc3ccccc32)cc1,26,.,0,.,.,.,.,.
COc1cc(NC(=O)CCC(=O)Nc2ccc3nc(N4CCOCC4)cc(C)c3c2)cc(OC)c1OC,24,.,106*,-1,2,-7,40*,30*
O=C(c1ccoc1)N1CCN(c2cc(-c3cccnc3)nc3cc(-c4cccc(Cl)c4)nn23)CC1,10,.,12,.,.,.,.,.
Cc1ccc2nc(C(C)(C)C)c(Cc3cccc(F)c3)n2c1,.,.,36*,.,.,.,200*,172*
COc1ccccc1-c1oc2ccccc2c1C#CCCO,20,.,65*,38,1,-7,7,4
O=C(NCc1ccccc1Br)c1cccs1,-3,.,2,.,.,.,.,.
Cc1ccc(CN2CC(C(=O)N3CCN(S(=O)(=O)c4c(F)cccc4F)CC3)CC2=O)cc1 (configuration not stated),1,-2,5,-2,0,2,.,.
Fc1cc(F)c2nc(Nc3nc4cc5c(cc4s3)OCO5)sc2c1,11,0,32*,-1,1,-6,84*,66*
SMILES,GDH-TPI counter-1,RecA splice inh,Mtb FBA inh,Mtb betalactam,Mtb UGM inh,Rv3671c protease,Mtb FBA inh conf,GDH-TPI counter-2
CC(=O)Cc1nsc(NC(=O)c2ccc(-c3ccc(Cl)cc3Cl)o2)n1,-1,-1,2,1,1,9,.,.
COc1ccc(-c2cn3cccnc3n2)cc1NC(=O)c1cc(OC)c(OC)c(OC)c1,20,3,32*,-2,-1,3,+,+
CCC(C)Sc1cccc(-c2nc3cc(C)ccn3c2NCc2ccccc2)c1 (configuration not stated),12,12,33*,14,3,5,49*,36*
O=C(Nc1ccc(F)cc1F)c1cc(-c2ccc3c(c2)OCO3)on1,-9,6,2,8,-3,2,.,.
NNC(=O)c1cc(-c2cccs2)nc2ccccc12,26,.,44*,7,-1,-40,110*,92*
COC(=O)c1scc2c(=O)cc(C(F)(F)F)[nH]c12,-3,i,29*,-1,-1,7,.,+
NC(=O)c1cc[n+](CC(=O)NC(=O)Nc2ccccc2)cc1,-3,.,3,0,1,-8,.,.
O=C(O)c1ccccc1C(=O)c1ccc2oc(=O)[nH]c2c1,18,.,6,.,.,.,.,.
CN(C)CCNS(=O)(=O)c1ccc2c3c(cccc13)C(=O)N2,17,-49,43*,2,3,-4,-7,-4
COc1ccc(COCC(O)CN2CCC(CN3C(=O)c4cccc5cccc(c45)C3=O)CC2)cc1OC (configuration not stated),14,0,30*,92,-3,-9,-1,-2
Cc1cc(OC(C)C(=O)NNC(=O)Nc2ccc(F)cc2F)cc(C)c1Cl (configuration not stated),-1,-3,3,-2,4,1,.,.
CC(C)Cn1cc(-c2cccc3nccn23)cn1,4,.,105*,.,.,.,0,-2
Nc1cc(Cl)ccc1C(=O)OCC(=O)NC1CCS(=O)(=O)C1 (configuration not stated),12,-1,52*,-6,-1,0,170*,158*
N#Cc1nc(-c2ccco2)oc1NCc1ccc(F)cc1,3,1,40*,-8,1,3,103*,84*
Nc1ncccc1C(=O)OCC(=O)N1CCN(S(=O)(=O)c2ccc(Cl)cc2)CC1,23,.,62*,1,-2,-11,9,-4
COc1ccc2cc3cc(C(=O)NC4CC4)sc3nc2c1,23,0,102*,38,1,0,130*,117*
Cc1ccccc1CCN1CCCC(CN(C)C(=O)c2ccc3ncccc3c2)C1 (configuration not stated),-7,0,1,-5,1,1,.,.
S=C(Nc1cccc2ccccc12)Nc1cccc2ccccc12,7,.,88*,.,.,.,96*,73*
CCOc1ccc(-c2cc(C)n3nc(C(N)=O)cc3n2)cc1,5,-15,52*,13,-4,4,-2,-1
Cc1ccc(CNS(=O)(=O)c2ccc(-c3cnc(C4CC4)o3)cc2)cc1,1,-9,41*,-3,3,-3,40*,25*
CN(C)c1ccc(-c2ccnc3c2CC(C)(C(=O)NCc2ccc(F)c(F)c2)O3)cc1 (configuration not stated),25,.,44*,.,.,.,103*,78*

# Screens deposited in PubChem BioAssay by several laboratories.
